Results reported in the supplement of paper PMC7411640.
Counter-ions that a name gives are not always drawn.

System: MDA-MB-468
Assay: phospho-S6 immunofluorescence (DAPI-normalised), per-plate z-score; higher = higher phospho-S6 signal (less pathway suppression)
Conditions: 24 h
Method: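 GPCR-targeted compound library (MedChemExpress HY-L006) tested on MDA-MB-468 PTEN-null TNBC cells in 384-well plates at 0.1, 1 or 10 uM, combined with vehicle, GDC0941 450 nM or lapatinib 1 uM, for 24 h. Phospho-S6 (S240/244) immunofluorescence normalised to DAPI and expressed as a per-plate z-score; values are the mean of biological triplicates.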

SMILES	phospho-S6 immunofluorescence (z-score) (co-treatment: GDC0941 450 nM)	phospho-S6 immunofluorescence (z-score) (co-treatment: lapatinib 1 uM)	phospho-S6 immunofluorescence (z-score) (co-treatment: vehicle)
CC[C@H](C)[C@@H]1NC(=O)[C@H](Cc2ccc(O)cc2)NC(=O)[C@@H](N)CSSC[C@@H](C(=O)N2CCC[C@H]2C(=O)N[C@@H](CC(C)C)C(=O)NCC(N)=O)NC(=O)[C@H](CC(N)=O)NC(=O)[C@H](CCC(N)=O)NC1=O [Oxytocin (acetate)] (compound 10 µM)	-0.77	-0.07	-0.87
Cc1ccc(N(CC2=NCCN2)c2cccc(O)c2)cc1 [Phentolamine (mesylate)] (compound 10 µM)	-0.17	1.1	-0.58
CC(=O)OC(C)C[N+](C)(C)C (centres undefined) [Methacholine (chloride)] (compound 10 µM)	0.63	0.47	1
CC(C)NCC(O)COc1ccc(CCOCC2CC2)cc1 (centres undefined) [Betaxolol] (compound 10 µM)	0.15	0.69	-0.54
CC(C)[N+]1(C)[C@@H]2CC[C@H]1C[C@@H](OC(=O)C(CO)c1ccccc1)C2 (some centres undefined) [Ipratropium (bromide)] (compound 10 µM)	-0.02	0.28	-0.61
O=C(O)Cn1c2c(c3cc(F)ccc31)CN(C(=O)c1cccc3ccccc13)CC2 [Setipiprant] (compound 10 µM)	0.42	0.74	-0.03
CN1CCN(c2cc(-c3ccccc3)nc(N)n2)CC1 (compound 10 µM)	0.39	0.06	1.14
CCc1c(C)[nH]c2c1C(=O)C(CN1CCOCC1)CC2 (centres undefined) [Molindone (hydrochloride)] (compound 10 µM)	-0.5	0.28	0.19
